Screening results deposited in PubChem by Emory University Molecular Libraries Screening Center.
14-3-3 PPI – modulators of 14-3-3 gamma protein binding, primary screen, biochemical, fluorescence polarization; 160,000 compounds, 0.19% hits; FP, 14-3-3gamma / TMR-pS259-Raf peptide binding; AID 422, 2006; inhibition, % at 40 µM; 14-3-3 protein gamma (Homo sapiens), P61981; in the data active = inhibition above about 30%
Target sequence (P61981 whole entry, looked up): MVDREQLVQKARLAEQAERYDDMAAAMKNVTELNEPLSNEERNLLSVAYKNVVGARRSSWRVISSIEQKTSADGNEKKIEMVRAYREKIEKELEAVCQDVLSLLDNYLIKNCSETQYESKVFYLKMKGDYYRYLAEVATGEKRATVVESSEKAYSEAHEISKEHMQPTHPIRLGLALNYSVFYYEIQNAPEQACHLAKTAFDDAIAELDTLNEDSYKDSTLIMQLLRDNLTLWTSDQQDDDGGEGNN
Of the large screens only hits and unclear results are named; the others gave an inactive call. The sample as a whole holds a higher share of hits than the screen did.

Oc1ccc(Cl)cc1C=Nc1ccc(-c2nc3cc(Cl)ccc3o2)cc1	14-3-3 PPI 84
CCC1CCCCN1CCNS(=O)(=O)c1ccc2c(c1)CCN2C(=O)C1CCC1 (stereo not drawn)	14-3-3 PPI 52
CC1=C(C(=O)Nc2cc(C)ccn2)C(c2cc([N+](=O)[O-])ccc2Cl)C2=C(CC(C)(C)CC2=O)N1 (stereo not drawn)	none
COc1ccc([N+](=O)[O-])cc1NC(=O)C1(S(=O)(=O)c2ccc(Cl)cc2)CC1	none
O=C1c2ccccc2-c2ncnc3cccc1c23	none
COc1ccc(-c2csc(-c3cc4cc(OC)ccc4oc3=O)n2)cc1	none
Nc1cc(-c2ccco2)no1	none
COC(=O)c1sc(NC(=O)C(F)(F)F)c(C(=O)OC)c1C	none
CCc1ccccc1N(CC)C(=O)c1cc2cc3ccc(OC)cc3nc2o1	14-3-3 PPI 177
O=C(NC1CCCc2ccccc21)c1cc(=O)[nH]c2ccc(S(=O)(=O)N3CCOCC3)cc12 (stereo not drawn)	none
COc1cccc(C(=O)N2CCN(Cc3ccccc3C)CC2)c1	none
CN1CCN(c2ccc([N+](=O)[O-])cc2S(=O)(=O)N2CCCC2)CC1	14-3-3 PPI 39
Cc1ccc(C(=O)Nc2ccc(Cl)c(NC(=O)c3ccccc3)c2)cc1[N+](=O)[O-]	none
Cc1cc(-c2csc(Nc3ccc(N(C)C)cc3)n2)ccc1F	none
COC(=O)c1ccc2c(c1)C(=O)N(c1ccc(Oc3ccccc3)cc1)C2=O	none
COc1ccc(C(=O)CSc2nccn2C)cc1OC	none
CCOc1ccc(N=Cc2c(O)c(C(=O)Nc3ccccc3OC)cc3ccccc23)cc1	14-3-3 PPI 59
Cc1nc2c(C(=O)NCC3CCCO3)cnn2c(C)c1Cc1ccccc1F (stereo not drawn)	none
COC(=O)C1=C(C)N(C)C(C)=C(C(=O)OC)C1c1ccsc1	none
CSC1=NC(=Cc2ccccc2F)C(=O)S1	none
COc1cccc(CNC(=O)c2ccc(CNS(=O)(=O)c3ccc(C)cc3)cc2)c1	14-3-3 PPI 34
Cc1cccc(NC(=O)COc2ccccc2)n1	none
CCC(C)OC(=O)C1=C(C)NC2=C(C(=O)CC(c3ccccc3)C2)C1c1ccc2c(c1)OCO2 (stereo not drawn)	none
CCC(=O)Nc1cccc(-c2cn3cccc(C)c3n2)c1	14-3-3 PPI 31
Cc1nnc(NC(=O)CSc2nc3c(c(=O)n2-c2ccc(F)cc2)SCC3)s1	none
Cc1cc(=O)oc2c(CN3CCCCC3)c(O)c(Cl)cc12	none
CC1(c2ccccc2)CC(C)(C)N(S(=O)(=O)c2ccc(Cl)cc2)c2ccccc21 (stereo not drawn)	none
Cc1ccc2oc(-c3cccc(NC(=O)c4cc([N+](=O)[O-])ccc4Br)c3C)nc2c1	none
CCOC(=O)c1cccc(Nc2nc(-c3ccc(Cl)cc3)nc3ccccc23)c1	none
Brc1ccc(C=Nc2nc3c(s2)CCCC3)cc1	none
Cc1cccc(C2Nc3ccccc3-c3nnc(SCc4ccccc4F)nc3O2)n1 (stereo not drawn)	none
O=C(NCC1CCCO1)c1sc(=S)n2c1[nH]c(=O)c1ccccc12 (stereo not drawn)	none
CCc1nc(C)ccc1OCC(=O)NCCCN(C)C	none
CCC(C)NC(=O)c1oc2ccc(S(=O)(=O)N3CCCC(C)C3)cc2c1C (stereo not drawn)	none
O=C(O)c1cc(N2C(=O)c3ccc([N+](=O)[O-])c4c([N+](=O)[O-])ccc(c34)C2=O)ccc1O	none
Cc1cccc(-n2nc3c(c2NC(=O)c2cc(Cl)ccc2[N+](=O)[O-])CS(=O)(=O)C3)c1C	none
CN(C)c1ccc(-c2nc3cc(N=Cc4cc(Cl)ccc4O)ccc3o2)cc1	none
Cc1ccc(-n2c(=O)c3sccc3n(Cc3cc(=O)n4cc(Cl)ccc4n3)c2=O)cc1	none
Cc1ccc(-c2c(C(=O)Nc3ccc(N(C)C)cc3)oc(=O)c3ccccc23)cc1	14-3-3 PPI 39
Cc1nc(Cl)c(C(N)=O)c(C)c1N	none
COC(=O)c1ccccc1-n1c(=S)[nH]c2ccsc2c1=O	none
O=C(O)c1cc(-c2ccco2)[nH]n1	none
COc1ccc(-c2oc(NC(=O)C(F)(F)F)c(C#N)c2-c2ccc(OC)cc2)cc1	none
O=C(CN1CCOCC1)Nc1c2c(nc3ccccc13)CCC2	none
Oc1ccc2ccccc2c1C=Nc1cccc2ccccc12	none
COc1ccc(OC)c(NC(=O)c2sc3ncn(Cc4ccccc4Cl)c(=O)c3c2C)c1	none
C#CCOc1cccc(C2C3=C(CC(C)(C)CC3=O)N(C)C3=C2C(=O)CC(C)(C)C3)c1	none
COc1ccccc1NC(=O)c1cc2ccccc2c(C=Nc2ccc(OC(F)F)cc2)c1O	14-3-3 PPI 112
O=C(C1CCC1)N1CCc2cc(S(=O)(=O)NCCCN3CCN(c4ccccc4F)CC3)ccc21	14-3-3 PPI 31
CCN1CCN(CCCNC(=O)c2cn(CC(C)C)c(=O)c3c2c2ccccc2n3C)CC1	none
O=C1c2ccc([N+](=O)[O-])c3c([N+](=O)[O-])ccc(c23)C(=O)N1c1ccc(O)cc1	14-3-3 PPI 43
COc1ccc(Nc2ccc3c4c(ncnc24)-c2ccccc2C3=O)cc1	none
CCN(CC)C(=S)Oc1ccc(-c2ccccc2)cc1	none
Cc1ccc2c(c1)sc(=NC(=O)c1ccc(Br)s1)n2C	none
Oc1ccc2ccccc2c1C=Nc1nc2c(s1)CCCC2	14-3-3 PPI 36
CC1(C)CC(=O)C2=C(C1)N(Cc1ccccc1)C1=C(C(=O)CC(C)(C)C1)C2c1ccc(O)cc1	none
COC(=O)C1=C(C(=O)OC)C(c2cc([N+](=O)[O-])ccc2OCc2ccccc2Cl)c2sc(=O)[nH]c2S1 (stereo not drawn)	none
CC1CCCC(NC(=O)c2cn(C3CCCC3)c(=O)c3c2c2ccccc2n3C)C1C (stereo not drawn)	none
O=C1CC(SC(=NCCO)Nc2ccccc2)C(=O)N1c1ccccc1F (stereo not drawn)	none
O=C(O)c1ccc(Cn2c(SCC(=O)c3ccc(F)cc3)nc3ccsc3c2=O)cc1	none
CCCC(=O)N1c2ccccc2-c2nnc(SC)nc2OC1c1ccc(C)o1 (stereo not drawn)	none
Cc1ccc(CN2CCCC(C(=O)N3CCCCCC3)C2)cc1 (stereo not drawn)	none
CS(=O)(=O)Nc1ccc(C2=NN(S(C)(=O)=O)C(c3ccccc3F)C2)cc1 (stereo not drawn)	none
CCCOc1ccc(/C(O)=C2\C(=O)C(=O)N(Cc3cccnc3)C2c2ccccc2F)c(C)c1 (stereo not drawn)	none
O=C(O)c1ccc2c3c(ncnc13)-c1ccccc1C2=O	14-3-3 PPI 40
Cc1cccc(C)c1-n1nnnc1CN(Cc1ccccc1)Cc1ccccc1	none
CCOC(=O)c1ccc(NC(=O)c2oc(=O)c3ccccc3c2-c2ccc(C)cc2)cc1	none
O=C1CCCC(=O)N1c1ccc(N2CCC(C(O)(c3ccccc3)c3ccccc3)CC2)c([N+](=O)[O-])c1	none
CCOc1ccc(-n2ccnc2SCC(=O)Nc2ccc(OC(F)(F)F)cc2)cc1	none
O=C(C1CCC1)N1CCc2cc(S(=O)(=O)NCCCN3CCCCC3)ccc21	none
Cc1cccc(C)c1NC(=O)C1(N2CCc3ccccc32)CCCCC1	none
CCCCCOC(=O)C1=C(C)Nc2nc3ccccc3n2C1c1cccc(OC)c1 (stereo not drawn)	none
Cc1cccc(C2OC3(C(=O)c4ccccc4C3=O)C3C(=O)N(c4ccc(C)c(Cl)c4)C(=O)C23)c1 (stereo not drawn)	none
CCc1c(C)c(C#N)c2nc3ccccc3n2c1N1CCN(C2CCCC2)CC1	none
CC1CCC2C(=O)N(c3ccc(N(C)C4CCCCC4)c([N+](=O)[O-])c3)C(=O)C2C1 (stereo not drawn)	none
